High-throughput results (PubChem)
A selection: hits, their analogues and other compounds. The true share with any hit is near 10%.
JMJD2A Tudor inh: inhibitors of human JMJD2A Tudor domain | AlphaScreen JMJD2A-Tudor / H3K4me3 peptide binding | AID 504339 | O75164 | 390,000 tested, 4.4% active | Potency, µM (highest dose often 114 µM), inactives show top-dose activity change, negative = inhibition, actives largely listed as inhibitors; also: % is scaled to controls: 0 for no effect and ±100 for the full control effect; nearly all actives have a fitted effect of over 50% in size
HP1b chromo inh: HP1-beta chromodomain-methylated histone interaction inhibition; P83916; AlphaScreen HP1-beta / biotin-H3K9me3 peptide binding; Potency, µM (titrated, usually from 114 µM), without a hit: at the top dose activity change, negative = inhibition, usual class: inhibitors; AID 540317; 390,000 tested, 0.56% active; also: nearly all actives have a fitted effect of over 70% in size
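AlphaScreen: HP1-beta (50 nM) preformed 30 min with biotin-H3(1-18)K9me3 peptide (50 nM) in PBS pH 7.4, 0.01% Tween-20. Compound added for 30 min at RT, then streptavidin donor/nickel chelate acceptor beads (10 ug/mL) for 30 min.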
G9a inh: blocks human histone lysine methyltransferase G9a; Potency, µM (doses to about 102 µM), without a hit: top-dose activity, negative = inhibition, most hits filed as inhibitors; 350,000 tested, 8.8% active; AID 504332; G9a H3K9 monomethylation, AlphaScreen, 2 h; Q96KQ7; also: % is scaled to controls: 0 for no effect and ±100 for the full control effect; nearly all actives have a fitted effect of over 75% in size
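G9a (20 nM) was preincubated 15 min with compound, then reacted 2 h at room temperature with 500 nM biotin-H3K9 peptide and 20 µM SAM. Monomethyl-H3K9 detected by AlphaScreen using anti-H3K9me1 antibody.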
BAZ2B inh: inhibitors of human BAZ2B bromodomain. Q9UIF8. AlphaScreen BAZ2B-H3K14Ac peptide displacement. Potency, µM (highest dose often 114 µM), for inactives: top-dose activity change, negative = inhibition, usual class: inhibitors. 360,000 tested, 4.4% active; also: % is scaled to controls: 0 for no effect and ±100 for the full control effect; nearly all actives have a fitted effect of over 60% in size
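AlphaScreen luminescence quantifies BAZ2B engagement of H3K14Ac peptide; the protein and biotinylated peptide are both at 50 nM final, buffer PBS pH 7.4 with 0.01% Tween-20, all steps at room temperature.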
L3MBTL1 inh: L3MBTL1 (human) inhibition | Q9Y468 | AlphaScreen L3MBTL1–H3K9me1 peptide binding | Potency, µM (top dose mostly 57.1 µM), inactives show top-dose activity, negative = inhibition, usual class: inhibitors | 230,000 tested, 0.66% active; also: % is scaled to controls: 0 for no effect and ±100 for the full control effect; nearly all actives have a fitted effect of over 60% in size
Target sequence (Q9Y468 whole entry, looked up): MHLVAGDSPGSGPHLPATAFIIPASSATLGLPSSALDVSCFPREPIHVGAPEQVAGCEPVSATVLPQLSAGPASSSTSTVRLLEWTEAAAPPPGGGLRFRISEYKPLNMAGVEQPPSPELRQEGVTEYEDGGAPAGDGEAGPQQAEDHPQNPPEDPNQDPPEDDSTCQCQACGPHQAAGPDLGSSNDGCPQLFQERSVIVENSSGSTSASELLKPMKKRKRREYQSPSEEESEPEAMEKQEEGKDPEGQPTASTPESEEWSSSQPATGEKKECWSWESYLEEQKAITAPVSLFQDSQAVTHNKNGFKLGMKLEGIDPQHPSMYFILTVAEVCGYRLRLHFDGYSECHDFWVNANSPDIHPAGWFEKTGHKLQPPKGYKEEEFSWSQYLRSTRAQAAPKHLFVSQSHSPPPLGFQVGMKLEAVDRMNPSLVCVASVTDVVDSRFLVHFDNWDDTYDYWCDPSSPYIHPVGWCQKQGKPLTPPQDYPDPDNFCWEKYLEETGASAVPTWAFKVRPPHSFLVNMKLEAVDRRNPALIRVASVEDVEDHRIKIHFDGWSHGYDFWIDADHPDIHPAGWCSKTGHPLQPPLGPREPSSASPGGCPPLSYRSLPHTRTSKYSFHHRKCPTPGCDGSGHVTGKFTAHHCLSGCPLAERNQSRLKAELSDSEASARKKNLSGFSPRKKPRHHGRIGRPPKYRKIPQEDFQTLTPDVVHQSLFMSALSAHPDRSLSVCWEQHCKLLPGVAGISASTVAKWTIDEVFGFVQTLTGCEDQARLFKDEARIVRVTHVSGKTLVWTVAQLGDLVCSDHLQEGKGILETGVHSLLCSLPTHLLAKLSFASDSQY
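L3MBTL1 50 nM + b-AHA-H3(1-15)K9me1 75 nM, 30 min RT; compound added, 30 min RT; streptavidin donor/Ni-chelate acceptor beads 10 ug/mL each final, 30 min RT dark; AlphaScreen read.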
GLS inhibitor: blocks human kidney-isoform glutaminase activity; GLS enzymatic activity, qHTS titration; Potency, µM (series often up to 45.5 µM), inactives show top-dose activity change, negative = inhibition, actives largely listed as inhibitors; 410,000 tested, 0.21% active; AID 624170; also: % is scaled to controls: 0 for no effect and ±100 for the full control effect
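hKGA in 45 mM KH2PO4 (pH 8.2), 0.02% Tween-20 with compound, then 1mM L-Glutamine (stock as added) plus glutamate oxidase/HRP/Amplex red coupling mix. Fluorescence read initially and after 30 min at RT; signal change reflects glutamate formation.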
The depositor's hits bear a star; ? = inconclusive; / = no result shown; ! = a repeat was not active; [ ] = remark or other dose. Calls follow the shape of the dose curve; as a rule, active = well fitted curve in the direction sought with a large enough effect; inconclusive = small, poorly fitted or top-dose-only effect, or another doubt; inactive = no such curve, though single readings can be large; an effect the other way counts as inactive or inconclusive. Potency is read from the fitted curve at half-maximal effect.

SMILES	JMJD2A Tudor inh	HP1b chromo inh	G9a inh	BAZ2B inh	L3MBTL1 inh	GLS inhibitor
CN1CCN(CC(=O)O)CC1	?	2%	35µM*	?	/	-1%
Fc1ccc(C(c2nnnn2C2CCCC2)N2CCN(Cc3ccncc3)CC2)cc1 (stereo not given)	-12%	23%	?	-2%	-5%	16%
Cc1cc(NC(=O)C2CCN(S(=O)(=O)c3cccc4nsnc34)CC2)ccc1Br	-9%	27%	-9%[59 µM]	/	/	-2%
Oc1ccc(Br)cc1/C=N/N1CCN(Cc2ccccc2)CC1	?	-20%	12%[0.501 µM]	?	-9%	12%
CCOC(=O)CSc1nc(-c2ccccc2)ns1	98%	86%	8.9µM*	193%	52%	?
C=CCN1C(=O)S/C(=C/c2ccc(Sc3nc4ccccc4[nH]3)o2)C1=O	-16%	25%	2µM*	-2%	-10%	-8%
O=C1C(F)=CC(COC(c2ccccc2)(c2ccccc2)c2ccccc2)OC1n1cc(F)c(=O)[nH]c1=O (stereo not given)	50µM*	-13%	/	/	/	?
CCOc1ccccc1NC(=O)N1CCc2c(sc3c2CCCC3)C1c1ccccc1 (stereo not given)	-17%	2%	7%[59 µM]	-17%	/	1%
COC(=O)/C=c1/s/c(=C(\C#N)C(=O)NCc2ccco2)n(-c2ccccc2)c1=O	-6%	12%	45µM*	-7%	-8%	6%
CCc1ccc(NC(=O)Cn2c(=O)n(CCC(=O)NCCc3ccc(Cl)cc3)c(=O)c3ccccc32)cc1	6%	39%	22%[59 µM]	-19%	/	7%
CCn1c(=O)n(CC2CCC(C(=O)NC(C)C)CC2)c(=O)c2sccc21 (stereo not given)	-7%	39%	5%[59 µM]	-10%	/	1%
COc1ccccc1NC(=O)c1cnc(SCC(=O)N2CCOCC2)n(C)c1=O	-11%	18%	11%[59 µM]	-3%	/	-5%
COc1cccc2c1C(=O)c1ccc3ccccc3c1C2=O	?	17%	40µM*	?	/	-6%
Cc1cc(N2CCOCC2)nc2ccc(NC(=S)NCCC(C)C)cc12	-27%	11%	2%	-29%	/	18%
CCOC(=O)CC1C(=O)NCCN1C(=O)c1cc2c(=O)n3cccc(C)c3nc2s1 (stereo not given)	-27%	24%	?	2%	/	-5%
C/C=C/c1ccc(OCCCNC)c(OC)c1	1.1µM*	?	16µM*	50µM*	/	6%
COc1cc(CNCc2ccc(OC)c(OC)c2OC)cc(OC)c1	2.5µM*	-50%	?	50µM*	/	3%
Cc1ccccc1CNC(=O)C1CCN(S(=O)(=O)Cc2ccccc2)CC1	5%	29%	-38%[59 µM]	2%	/	4%
Cc1sc2nc(C3CC3)nc(N3CCN(C(=O)c4ccc(F)cc4)CC3)c2c1C	-34%	8%	45µM*	?	/	-2%
CCn1cc(C(=O)Nc2ccc(C(C)C)cc2)c2cc(OC)c(OC)cc2c1=O	-7%	37%	-1%[59 µM]	0%	/	0%
CCOC(=O)c1nc(N2CCN(c3ccc(F)cc3)CC2)c2c(C)noc2n1	-22%	15%[57 µM]	-6%[59 µM]	-8%	/	1%
O=C(CC1C(=O)NCCN1Cc1ccccc1F)NC1CCCCCC1 (stereo not given)	/	/	/	-3%	/	/
FC(F)(F)c1ccc(Cl)c(-n2c(-c3ccco3)n[nH]c2=S)c1	?	50%	10µM*	-13%	/	0%
Cc1ccccc1-n1nc(CO)c(C(=O)NCc2cccs2)n1	-3%	19%	-3%[59 µM]	0%	/	-7%
CCC(CC)C(=O)Oc1c(Sc2ccccc2[N+](=O)[O-])c(C)nn1C(C)(C)C	-35%	?	32µM*	?	-10%	4%
SMILES	JMJD2A Tudor inh	HP1b chromo inh	G9a inh	BAZ2B inh	L3MBTL1 inh	GLS inhibitor
S=C1NC2(CCCCC2)NN1c1ccccc1	-25%	54%	14µM*	79µM*	8%	5%
O=C1C(C2=C(O)c3ccccc3C2=O)=Nc2ccccc21	32µM*	?	/	40µM*	?	-10%
CC(C)(C)NC(=O)COC(=O)c1ccc(Cl)cc1O	-2%	31%	-31%	-3%	8%	5%
O=C(Oc1ccc(C(=S)N2CCOCC2)cc1Br)c1cc(Cl)ccc1Cl	-19%	-2%	45µM*	-29%	-8%	-1%
Cc1ccc(C2C=C(c3ccc(F)cc3)Nc3nc(CCCO)nn32)cc1 (stereo not given)	-20%	42%	-41%[59 µM]	-4%	/	1%
Cc1c(SCCO)c(=O)[nH]c2cc3c(cc12)OCO3	-6%	27%	50µM*	-1%	/	5%
CC1CCc2c(sc(NC(=O)c3cc(-c4cccc(Cl)c4)on3)c2C(N)=O)C1 (stereo not given)	-10%	53%	-25%[59 µM]	-3%	/	-4%
CCOC(=O)c1ccc(NC(=O)c2cc(=O)c3cc(CC)ccc3o2)cc1	-33%	28%	2%[59 µM]	-3%	/	7%
CC(C)=C1C(=O)NN(c2ccc(C)c(Cl)c2)C1=O	-28%	-6%	8.9µM*	?	-20%	16%
CCc1nc(Nc2ccc(F)c(Cl)c2)c2c3c(sc2n1)CCCC3	49%	76%	-3%[59 µM]	34%	/	0%
COc1ccc(NC(=O)/C(C#N)=C/c2ccc(-c3ccccc3C(=O)O)o2)cc1	-31%	13%	-6%	-21%	4%	-4%
CC(C)Oc1cccc(NC(=O)C2CCN(S(=O)(=O)Cc3ccccc3)CC2)c1	-14%	28%	-26%[59 µM]	?	/	7%
Cn1c(SCC(=O)NC2CCCCC2)nnc1-c1ccccn1	2%	24%	28%	79µM*	/	10%
CCOc1cc(N2CCOCC2)c(OCC)cc1NC(=O)c1ccc(=O)n(Cc2ccccc2)n1	/	/	22%	-2%	-8%	/
N#CCCN(Cc1ccccc1)C(=O)c1nccnc1C(=O)O	?	50%	35µM*	?	/	-2%
COc1ccc(C(=O)c2sc(Nc3cc(Cl)ccc3C)nc2N)cc1OC	22µM*	-21%	-48%[59 µM]	?	/	2%
COc1ccccc1NC(=O)C(C)Sc1nnc2ccc3ccccc3n12 (stereo not given)	-9%	24%	?	-3%	/	-1%
CCCn1c(N)c(C(=O)CN(C)CC(=O)Nc2ccc(C)cc2)c(=O)[nH]c1=O	22µM*	33%	45µM*	9%	-5%	-10%
COc1cccc(N2CCN(C(=O)/C=C/c3ccco3)CC2)c1	-13%	-9%	28µM*	50µM*	-29%	6%
Cc1ccc(NC(=O)Cn2c(=O)n(CCCCC(=O)NCc3ccccc3Cl)c(=O)c3ccccc32)cc1C	-17%	17%	-5%[59 µM]	-1%	/	-3%
COc1ccc(-c2nsc(SCC(=O)NCC3CCCO3)n2)cc1 (stereo not given)	-15%	22%	7.9µM*	-24%	1%	3%
